Hit rate of the full screen: of about 1,500 compounds, about 430 (29%) were called active. A selection follows. Entries with a potency or affinity are not part of this list. A number with no mark means an inactive call. The rule behind the calls is not given here.

This test can be described thus: insulin secretion activators without glucose, dose response, counter-screen for glucose-dependent insulin secretion activators, cell-based, INS-1E, Gaussia luciferase, luminescence, cherry-pick (AID 977606).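 Note: 0% = median of neutral control wells.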 To be noted: INS-1E Gaussia luciferase insulin secretion, no glucose, 100% = twice neutral-control luminescence; series mostly up to 35 µM; activation: at the top concentration. In general terms: A counterscreen serves to expose hits that act by an unwanted route or on another target.
Consider `COC(=O)[C@]1(Cc2ccccc2)N[C@H](CN(C)C(=O)Nc2ccc(C)cc2)[C@@H]2C(=O)N(C)C(=O)[C@@H]21`, for which the “activation” value is -4.45%.
The same measure for `CCNc1nc(NC(C)C)nc(N(C)C#N)n1`: -1.68%; for `CC1CN(S(=O)(=O)c2cc(C(=O)NC(C)c3cccnc3)ccc2Cl)CC(C)O1` (stereo unspecified): -5.54%.
Consider `COc1cc2c(cc1OC)[C@H](C)N(C(=O)NCc1ccccc1)CC2`, for which the “activation” value is -7.31%.
The same measure for `CC(=O)Nc1nc(C)nc(-c2ccccc2OC(C)=O)n1`: 25.7%; for `Cc1ccc(C(CC(=O)O)NC(=O)c2ccc(S(=O)(=O)N3CC(C)OC(C)C3)cc2)cc1` (stereo unspecified): -15.2%; for `CCOC1=C2[C@H](c3ccc(C)cc3)N(S(=O)(=O)c3ccc(C)cc3)C[C@H]2n2c(=O)n(-c3ccccc3)c(=O)n2C1`: 0.601%.
The same measure for `CC(=O)c1cccc(-c2csc3ncnc(Sc4nnnn4C)c23)c1`: 1.21%.
On to `CN1C(=O)NC(c2ccc(O)cc2)C2=C1CN(c1ccccc1)C2=O` (stereo unspecified), for which the “activation” value was -1.76%.
The same measure for `O=C(CC(NC(=O)c1ccccc1)c1ccccc1)Nc1cccc2ccccc12` (stereo unspecified): -12.6%; for `Cc1ccc(NC(=O)c2ccccc2-c2ccccc2C(=O)O)cc1C`: 2.93%; for `C=C(C)C1Cc2c(C)nn(-c3cccc4cccnc34)c2C1` (stereo unspecified): 6.7%.
Take `O=C(COc1ccc(Cl)cc1)NCCS(=O)(=O)N1CCN(c2ccccc2F)CC1`: the “activation” value was -13.2%.
Regarding `O=C(COc1cccc2c1CCNC2=O)NC1CCCCC1`, the “activation” value is -5.65%.
The same measure for `COc1ccc(CN(C)C(=O)CCN=C2NS(=O)(=O)c3ccccc32)c(OC)c1`: 3.04%; for `CC(C)CC(=O)Nc1cccc(-c2nc3ncccc3o2)c1`: -8.91%; for `COc1ccc(Cc2nnc(NC(=O)Cc3cccs3)s2)cc1OC`: 25.7%.
The same measure for `CCOC(=O)c1c(C)[nH]c(C(C)=NNC(=O)c2cccs2)c1C`: -3.52%; for `CCOC(=O)c1oc2ccccc2c1NC(=O)c1ccco1`: 4%; for `CCCCOc1ccc(SCCCN2CCOCC2)cc1`: 53.8%.
Consider `C/C(=N\NC(=O)CO/N=C(\C)c1cccs1)c1ccc(N)cc1`, for which the “activation” value was -3.9%.
The same measure for `Cc1ccnc(NS(=O)(=O)c2ccc(NC(=O)CCc3ccccc3)cc2)n1`: 4.42%; for `FC(F)(F)c1ccc(Cl)c(-n2c(Cc3cccs3)n[nH]c2=S)c1`: -10.4%; for `COc1ccc(CNC(=O)C2Cc3c(-c4ccccc4)ccnc3O2)cc1OC` (stereo unspecified): 11%.
In the case of `O=C(OC1CCOC1=O)c1cc(-c2ccc(Cl)cc2)nc2ccccc12` (stereo unspecified), the “activation” value was 8.02%.
In the case of `COc1ccc(C2CNC(=O)C2)cc1OC1CCCC1` (stereo unspecified), the “activation” value was -4.37%.
The same measure for `O=S(=O)(NCc1ccccc1)c1ccc(S(=O)(=O)N2CCCCC2)cc1`: -3.85%.
The same measure for `CCCn1c(O)c(N=NC(=O)c2cccnc2)c2cc(Br)ccc21`: -27%; for `COc1ccc(C(=O)N=C2CCC(C#N)=C3c4cc(OC)c(OC)cc4CCN23)cc1`: -15%; for `C=CCN=c1sc(C(=O)OC)cc(=O)n1CC=C`: -3.79%.
The same measure for `CC(=O)C(C)n1c(CN(C)Cc2ccccc2)nc2c1c(=O)n(C)c(=O)n2C` (stereo unspecified): -4.37%; for `COC(=O)C1CCN(c2cc(Cl)nc(N)n2)CC1`: -11%; for `O=C(NC(=S)NCC1CCCO1)c1ccc(Cl)cc1Cl` (stereo unspecified): 0.701%.
`O=C(Nc1ccc(Br)cc1)c1cc2ccccn2n1`: the “activation” value was 7.83%.
With `COc1ccc(C(=O)Nc2ccccc2C(=O)NCC2CCCO2)cc1` (stereo unspecified), the “activation” value was 5.62%.
The same measure for `COC(=O)c1c(C)oc(C)c1S(=O)(=O)Nc1ccc(C(C)C)cc1`: -3.18%.
On to `COc1ccc(/C=C/c2noc(-c3ccccc3OC(C)=O)n2)cc1`, for which the “activation” value is 4.45%.
The same measure for `CCCCc1[nH]c(=O)c(C#N)c2c1CCCC2`: -9.04%; for `COC(=O)c1ccc(Oc2ccc(C(F)(F)F)cn2)cc1`: 4.53%; for `c1cc2c(cc1CN1CCN(C3CCCCCC3)CC1)OCO2`: 1.19%.
The same measure for `CCOc1ncccc1C(=O)NNC(=O)c1ccccc1-n1cccc1`: -4.2%; for `CCOc1ncccc1C(=O)NCc1ccc(C)cc1`: 4.91%; for `O=C(c1cccs1)N(Cc1ccccn1)Cc1ccco1`: -8.86%.
The same measure for `COc1ccc2nc(CCN(C)C(=O)C3CCC(=O)N(Cc4cccc(F)c4)C3)[nH]c2c1` (stereo unspecified): -15.1%; for `CC1(C)CCCC(C)(C)N1CC(O)COCCOc1ccc(Br)cc1` (stereo unspecified): 0.686%.
Take `Cc1ccc2c(c1)CCCN2C(=O)c1ccc2c(c1)OCO2`: the “activation” value was 1.47%.
The same measure for `CN(C(=O)c1ccc2c(c1)SC1=NS(=O)(=O)CCN12)C(c1ccccc1)c1ccccc1`: -6.46%; for `CCOc1ccc(CCNC(=O)Cn2ccc3ccccc3c2=O)cc1OCC`: -1.1%; for `COc1cc(CN(C)c2ccc(S(=O)(=O)N3CCCC3)cn2)ccc1OC(F)F`: 1.77%.
The same measure for `CC(C)(C)C1=Nn2c(nnc2C2CCCCC2)SC1`: 11.8%; for `COc1ccc(CCNC(=O)CCC(=O)c2cccs2)cc1OC`: -22.3%.
The same measure for `COc1ccc(C2CC(=O)C(c3ccc(C)cc3)=CN2Cc2ccccc2)cc1` (stereo unspecified): -10.9%.
With `CCN1CCN(c2nnc(-c3ccccc3)c3ccccc23)CC1`, the “activation” value was -5.54%.
The same measure for `CCn1cc(C(=O)O)c(=O)c2cc(F)c(N3CCN(C(=S)NC(=O)c4cccc(C)c4)CC3)cc21`: -18%.
As to `CCOC(=O)c1nn(-c2ccccc2)c2nc(Nc3ccccc3)cc(=O)n12`, the “activation” value was -13.5%.
The same measure for `CC1CC1C(=O)Nc1cc(C(F)(F)F)ccc1N1CCOCC1` (stereo unspecified): -7.62%.

These data come from PubChem BioAssay AID977606 (Broad Institute, 2014).
